Measurements: PubChem BioAssay (NCI)
Compounds without any hit were thinned out: in the full panel of roughly 83,000, 20% have a hit.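 Single-concentration screen, 48 h exposure, 96-well plates. Endpoint: percent growth. Below 10 = active.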 Calls of active or inactive are those of the source.

What was measured:
Experiment in all cases: NCI-60 one-dose screen, 48 h (100 = growth as untreated, 0 = no growth, -100 = all killed)
NCI-H23 lung = conditions: 10 µM unless noted
NCI-H226 lung = conditions: 10 µM unless noted
NCI-H322M lung = conditions: 10 µM unless noted
NCI-H460 lung = conditions: 10 µM unless noted
HOP-92 NSCLC = conditions: 10 µM
NCI-H522 lung = conditions: 10 µM
A549/ATCC NSCLC = conditions: 10 µM unless noted
786-0 renal = conditions: 10 µM unless noted
COLO 205 colon = conditions: 10 µM unless noted
DU-145 prostate = conditions: 10 µM unless noted
K-562 leukemia = conditions: 10 µM unless noted
MDA-MB-231 breast = conditions: 10 µM unless noted
RXF 393 renal = conditions: 10 µM unless noted
SF-268 CNS = conditions: 10 µM unless noted
SF-295 CNS = conditions: 10 µM unless noted
SF-539 CNS = conditions: 10 µM unless noted
UACC-257 melanoma = conditions: 10 µM unless noted
M14 melanoma = conditions: 10 µM unless noted
MALME-3M melanoma = conditions: 10 µM unless noted

Measured: growth

COc1ccccc1Nc1nnc(COc2ccc(CNC(=O)CCCC/C=C/C(C)C)cc2OC)o1
inactive: NCI-H23 lung 92.2% | NCI-H226 lung 79.7% | NCI-H322M lung 97.4% | NCI-H460 lung 105% | HOP-92 NSCLC 79.1% | NCI-H522 lung 81% | A549/ATCC NSCLC 99.3% | 786-0 renal 96.2% | COLO 205 colon 125% | DU-145 prostate 99% | K-562 leukemia 67.9% | MDA-MB-231 breast 99.2% | RXF 393 renal 103% | SF-268 CNS 90.8% | SF-295 CNS 88.8% | SF-539 CNS 93.4% | UACC-257 melanoma 96.7% | M14 melanoma 95.4%

Cc1c(CN(C)C)cc(C(C)C)cc1C(C)C
inactive: NCI-H23 lung 102% | NCI-H226 lung 93.5% | NCI-H322M lung 129% | NCI-H460 lung 111% | HOP-92 NSCLC 129% | NCI-H522 lung 85% | A549/ATCC NSCLC 101% | 786-0 renal 103% | COLO 205 colon 131% | DU-145 prostate 113% | MALME-3M melanoma 124% | MDA-MB-231 breast 104% | RXF 393 renal 112% | SF-268 CNS 111% | SF-295 CNS 116% | SF-539 CNS 118% | UACC-257 melanoma 108% | M14 melanoma 108%

Nc1nc2c(c3ncncc13)C(c1cccc(C(F)(F)F)c1)Cc1ncncc1-2 (stereo not drawn)
active: RXF 393 renal 6.31% | SF-539 CNS -26.6%
inactive: NCI-H23 lung 18.4% | NCI-H226 lung 55.6% | NCI-H322M lung 39% | NCI-H460 lung 10% | HOP-92 NSCLC 46% | NCI-H522 lung 32.9% | A549/ATCC NSCLC 39.8% | 786-0 renal 28.5% | DU-145 prostate 15.6% | K-562 leukemia 16.9% | MALME-3M melanoma 66.2% | MDA-MB-231 breast 45% | SF-268 CNS 45.8% | SF-295 CNS 11.9% | UACC-257 melanoma 67.9% | M14 melanoma 11.4%

O=C1/C(=C\c2cn(-c3nc(N4CCOCC4)nc(N4CCOCC4)n3)c3ccccc23)c2ccccc2N1c1c(Cl)cccc1Cl
inactive: NCI-H23 lung 79.7% | NCI-H226 lung 60.1% | NCI-H322M lung 28.2% | NCI-H460 lung 40.8% | NCI-H522 lung 75.3% | A549/ATCC NSCLC 68.4% | 786-0 renal 29.5% | DU-145 prostate 57.1% | K-562 leukemia 80.6% | MALME-3M melanoma 95.6% | MDA-MB-231 breast 76.9% | SF-268 CNS 57.8% | SF-295 CNS 37.6% | SF-539 CNS 63% | UACC-257 melanoma 80.7% | M14 melanoma 78.2%
active: HOP-92 NSCLC 3.38% | RXF 393 renal -10.8%

N=C(N)c1ccc(-c2ccc(-c3cc(Cl)cc(Cl)c3)s2)cc1
active: NCI-H23 lung -77.4% | NCI-H226 lung -64.7% | NCI-H322M lung -84.4% | NCI-H460 lung -81.1% | HOP-92 NSCLC -77.1% | NCI-H522 lung -41.2% | A549/ATCC NSCLC -50.8% | 786-0 renal -73.3% | DU-145 prostate -89.8% | K-562 leukemia -55.1% | MALME-3M melanoma -74.4% | MDA-MB-231 breast -78.4% | RXF 393 renal -90.2% | SF-268 CNS -66.1% | SF-295 CNS -87.3% | SF-539 CNS -92.7% | UACC-257 melanoma -44% | M14 melanoma -85.3%

C[C@@H](c1ccc2c(c1)[nH]c1ccc(Cl)cc12)c1nc2ccc(Cl)cc2[nH]1
inactive: NCI-H23 lung 85.6% | NCI-H226 lung 101% | NCI-H322M lung 85.8% | NCI-H460 lung 82.4% | HOP-92 NSCLC 99.5% | NCI-H522 lung 43.6% | A549/ATCC NSCLC 88.3% | 786-0 renal 75.9% | COLO 205 colon 116% | DU-145 prostate 90.7% | K-562 leukemia 52.6% | MDA-MB-231 breast 60.1% | RXF 393 renal 101% | SF-268 CNS 80.9% | SF-295 CNS 99.4% | SF-539 CNS 85.7% | UACC-257 melanoma 98% | M14 melanoma 100%

COc1ccc(/C=C2\SC(=O)N(Cc3cc(=O)oc4ccc(OC)cc34)C2=O)cc1
inactive: NCI-H23 lung 71.6% | NCI-H226 lung 67.9% | NCI-H322M lung 84.9% | NCI-H460 lung 94.1% | HOP-92 NSCLC 86% | NCI-H522 lung 77.9% | A549/ATCC NSCLC 96.4% | 786-0 renal 83.9% | COLO 205 colon 111% | DU-145 prostate 91.3% | K-562 leukemia 54.2% | MDA-MB-231 breast 83.1% | RXF 393 renal 110% | SF-268 CNS 88.8% | SF-295 CNS 82.7% | SF-539 CNS 89.6% | UACC-257 melanoma 100% | M14 melanoma 92.7%

CCCCCSc1ccc2nc(NC(=O)OCCC)sc2c1
active: SF-539 CNS -24.7%
inactive: NCI-H23 lung 25.5% | NCI-H226 lung 30.1% | NCI-H322M lung 50% | NCI-H460 lung 13.9% | HOP-92 NSCLC 36.3% | NCI-H522 lung 29.4% | A549/ATCC NSCLC 46.4% | 786-0 renal 31.1% | DU-145 prostate 43.2% | K-562 leukemia 19% | MALME-3M melanoma 62.5% | MDA-MB-231 breast 43.3% | RXF 393 renal 28.8% | SF-268 CNS 55.2% | SF-295 CNS 19.9% | UACC-257 melanoma 63.1% | M14 melanoma 23.1%

CCOC(=O)c1c(C)oc2ncnc(Nc3ccc(NC(=O)Nc4ccc(CC)cc4)cc3)c12
inactive: NCI-H23 lung 90.7% | NCI-H226 lung 104% | NCI-H322M lung 102% | NCI-H460 lung 106% | HOP-92 NSCLC 94.3% | NCI-H522 lung 83.5% | A549/ATCC NSCLC 89.2% | 786-0 renal 99.8% | DU-145 prostate 103% | K-562 leukemia 98% | MALME-3M melanoma 101% | MDA-MB-231 breast 94.7% | RXF 393 renal 98.3% | SF-268 CNS 103% | SF-295 CNS 109% | SF-539 CNS 89.4% | UACC-257 melanoma 111% | M14 melanoma 99.9%

CCCCN(CCCC)CC(O)CN(CC)CC (stereo not drawn)
inactive: NCI-H23 lung 99.6% | NCI-H226 lung 96.3% | NCI-H322M lung 97.6% | NCI-H460 lung 114% | HOP-92 NSCLC 93.4% | NCI-H522 lung 95.3% | A549/ATCC NSCLC 99% | 786-0 renal 104% | COLO 205 colon 99.3% | DU-145 prostate 113% | K-562 leukemia 92.4% | MDA-MB-231 breast 95.8% | RXF 393 renal 104% | SF-268 CNS 106% | SF-539 CNS 108% | UACC-257 melanoma 105% | M14 melanoma 95%

COc1cccc(Cn2cc3c(c2)-c2oncc2CC3)c1
active: NCI-H460 lung 1.35% | COLO 205 colon 9.83% | MDA-MB-231 breast 5.68% | RXF 393 renal 8.73% | SF-295 CNS -29.1% | SF-539 CNS -7.13%
inactive: NCI-H23 lung 16.3% | NCI-H226 lung 13.8% | NCI-H322M lung 19.2% | HOP-92 NSCLC 97.1% | NCI-H522 lung 29.5% | A549/ATCC NSCLC 28.3% | 786-0 renal 30.2% | DU-145 prostate 11.3% | K-562 leukemia 13.6% | SF-268 CNS 37.6% | UACC-257 melanoma 73.1% | M14 melanoma 12.5%

Nc1nc2c(c3cnccc13)C(c1cccc(Br)c1)Cc1cnccc1-2 (stereo not drawn)
active: NCI-H23 lung -0.611% | NCI-H460 lung 4.41% | NCI-H522 lung 3.33% | K-562 leukemia 9.88% | MDA-MB-231 breast 4.34% | RXF 393 renal 7.59% | SF-539 CNS -15.9%
inactive: NCI-H226 lung 25.5% | NCI-H322M lung 31.5% | HOP-92 NSCLC 15.6% | A549/ATCC NSCLC 13.2% | 786-0 renal 14.1% | DU-145 prostate 11.4% | MALME-3M melanoma 36.1% | SF-268 CNS 20.3% | SF-295 CNS 13.6% | UACC-257 melanoma 55.5%

COc1cc(-c2cc3cnccc3c3nc(N)c4ccncc4c23)cc(OC)c1OC
active: HOP-92 NSCLC -0.882% | RXF 393 renal 8.24%
inactive: NCI-H23 lung 64.3% | NCI-H226 lung 56.1% | NCI-H322M lung 58.7% | NCI-H460 lung 54.9% | NCI-H522 lung 57.1% | A549/ATCC NSCLC 42.5% | 786-0 renal 24.8% | DU-145 prostate 62.3% | K-562 leukemia 24.1% | MALME-3M melanoma 59.8% | MDA-MB-231 breast 42.9% | SF-268 CNS 49.4% | SF-295 CNS 67.3% | SF-539 CNS 38% | UACC-257 melanoma 92.2%

C=CCN(C)C
inactive: NCI-H23 lung 102% | NCI-H226 lung 97.3% | NCI-H322M lung 114% | NCI-H460 lung 108% | HOP-92 NSCLC 110% | NCI-H522 lung 93.7% | A549/ATCC NSCLC 100% | 786-0 renal 106% | COLO 205 colon 121% | DU-145 prostate 119% | MALME-3M melanoma 111% | MDA-MB-231 breast 97.7% | RXF 393 renal 111% | SF-268 CNS 106% | SF-295 CNS 103% | SF-539 CNS 109% | UACC-257 melanoma 106% | M14 melanoma 107%

CCNc1nnc(COc2ccc(CNC(=O)CCCC/C=C/C(C)C)cc2OC)o1
inactive: NCI-H23 lung 93.7% | NCI-H226 lung 101% | NCI-H322M lung 107% | NCI-H460 lung 103% | HOP-92 NSCLC 98.3% | NCI-H522 lung 83.7% | A549/ATCC NSCLC 97% | 786-0 renal 95.5% | COLO 205 colon 110% | DU-145 prostate 109% | K-562 leukemia 91.6% | MDA-MB-231 breast 104% | RXF 393 renal 120% | SF-268 CNS 97.1% | SF-295 CNS 97.1% | SF-539 CNS 104% | UACC-257 melanoma 105% | M14 melanoma 102%

COC(c1ccccc1)C(Br)C(=O)c1ccccc1 (stereo not drawn)
inactive: NCI-H23 lung 109% | NCI-H226 lung 92.5% | NCI-H322M lung 96.2% | NCI-H460 lung 127% | HOP-92 NSCLC 71.1% | NCI-H522 lung 74.9% | A549/ATCC NSCLC 95.3% | 786-0 renal 92.2% | DU-145 prostate 116% | K-562 leukemia 93.8% | MALME-3M melanoma 87.8% | MDA-MB-231 breast 92.9% | RXF 393 renal 89.4% | SF-268 CNS 108% | SF-295 CNS 93.3% | SF-539 CNS 99.5% | UACC-257 melanoma 87.2% | M14 melanoma 90.6%

Cc1c(Cc2ccccc2)c(=O)oc2c(C)c(OCc3n[nH]c(=S)o3)ccc12
active: NCI-H460 lung 3.31%
inactive: NCI-H23 lung 57.7% | NCI-H226 lung 84.8% | NCI-H322M lung 63.8% | HOP-92 NSCLC 57.8% | NCI-H522 lung 61% | A549/ATCC NSCLC 26.9% | 786-0 renal 68.9% | DU-145 prostate 19.4% | K-562 leukemia 71.6% | MALME-3M melanoma 48.7% | MDA-MB-231 breast 80.7% | RXF 393 renal 98.8% | SF-268 CNS 75.9% | SF-295 CNS 77% | SF-539 CNS 92.1% | UACC-257 melanoma 88% | M14 melanoma 99.3%
